Most compounds without a hit are left out; they make up all but 0.51% or so of the library.
phage Ecoli inh: E. coli growth loss with phage present. growth absorbance. inhibition, % at 11.9 µM. actives 0.26% (n = 360,000); in the data active = inhibition above about 11%
E coli growth-1: E. coli growth inhibition; OD600 absorbance (concentration not given with the values); Escherichia coli growth, OD600, 23 h; active compounds read low; actives 0.21% (n = 330,000); AID 1053175;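 active = OD600 absorbance below the run mean of sample wells minus 3.6 SD, in any replicate, cut at about 0.56 in these data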
Tat transport: inhibitors of E. coli Tat protein transport; inhibition, % at 10 µM; actives 0.036% (n = 340,000); E. coli MC4100 TorA-mCherry Tat export, fluorescence;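 active = mean replicate inhibition at least 50% and at least half of replicates individually reaching 50%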;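 also: exported cargo escapes ClpAP degradation while cytoplasmic cargo is degraded and loses fluorescence; 0% = median of neutral control wells and 100% = median of NaSCN control wells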
E coli growth-2: counter-screen for AddAB inhibitors: E. coli growth inhibition. inhibition, % at 11.9 µM. AID 449728. E. coli V3065 growth, OD600 absorbance, 18 h. actives 0.27% (n = 330,000);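 active = inhibition above the campaign's mean inhibition across all tested compounds plus 3 SD, cut at about 9.9% in these data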;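 also: uninfected addAB+ strain grown without phage in ampicillin broth; 0% = DMSO wells and 100% = ciprofloxacin 0.95 µg/ml wells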
AddAB inh: less growth of phage-infected E. coli with AddAB. AID 435030. E. coli expressing H. pylori AddAB, absorbance growth. inhibition, % at 11.9 µM. actives 0.29% (n = 330,000); in the data active = inhibition above about 12%;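 also: 0% = vehicle wells of infected cells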
AddAB confirm: growth loss of T4-infected E. coli expressing H. pylori AddAB, confirmed. shares compounds with AddAB inh. E. coli V3065 expressing H. pylori AddAB, T4 phage, OD; T4 phage with gene 2 nonsense mutations. inhibition, % at 11.9 µM. actives 64% (n = 880). AID 488942;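 active = mean inhibition above a set limit taken from the earlier primary screen, cut at about 13% in these data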;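 also: higher means less bacterial growth since AddAB block lets phage replicate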
RecBCD counter: counter-screen: growth loss of RecBCD+ E. coli with mutant T4 phage; shares compounds with AddAB inh; E. coli V66 + mutant T4 phage, OD growth; inhibition, % at 11.9 µM; actives 73% (n = 880);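 active = mean inhibition above the mean of solvent-only control wells plus 3 SD, cut at about 4% in these data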;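 also: optical density read after an 18 h incubation at 37 °C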
bact viab count: reduces bacterial viability, AddAB inhibitor counter-screen; absorbance (AddAB counterscreen); actives 35% (n = 880); inhibition, % at 11.9 µM; shares compounds with AddAB inh; in the data active = inhibition above about 25%
* = called active by the depositor; · = no result shown.

SMILES	phage Ecoli inh	E coli growth-1	Tat transport	E coli growth-2	AddAB inh	AddAB confirm	RecBCD counter	bact viab count
Cn1c(=O)c2c(nc(CN3CCC(C(N)=O)CC3)n2Cc2c(F)cccc2Cl)n(C)c1=O	3	0.72	-6	-4	-1	·	·	·
Cc1noc(C)c1NC(=O)Nc1ccc2c(c1)C(=O)N(C(C)CO)CC(C)C(CN(C)C)O2 (centres undefined)	·	0.68	·	·	·	·	·	·
O=C(O)c1cn(-c2ccc(N3CCCC3)c(F)c2)c2c(F)c(F)c(F)cc2c1=O	0	0.46*	-8	17*	22*	21*	-2	5
Cn1ccnc1SCC(=O)c1ccc(Cl)cc1	-1	0.68	-3	35*	82*	0	0	-5
CCCCCCN1Cc2ccccc2C1	5	0.75	2	-1	3	·	·	·
CCCC(=O)Nc1ccc(C(=O)NN=Cc2ccc([N+](=O)[O-])o2)cc1	·	0.62	·	·	·	·	·	·
O=C1C=C(c2ccc(Oc3ccccc3)cc2)CC(c2ccc(Cl)cc2)C1 (centres undefined)	·	0.61	·	·	·	·	·	·
COc1ccc(-n2c(C)cc(/C=N/Nc3nnc(C)n3N)c2C)cc1	1	·	-17	3	14*	6	1	-3
C/C(=N\Nc1nc2ccccc2[nH]1)c1ccccn1	27*	·	-8	27*	27*	25*	14*	9
CCOC1OC(C(=O)N2CCOCC2)=CC(C(C)(C)C)C1CCCO (centres undefined)	·	0.7	·	·	·	·	·	·
Cc1ccc(NC(=O)Cn2cnc3ccccc32)cc1C	7	0.68	-14	14*	14*	20*	14*	11
O=C(N/N=C\c1ccc(F)cc1)c1ccc(Cn2cc(Br)c([N+](=O)[O-])n2)o1	9	·	-1	33*	36*	54*	5.8*	38*
Cn1cc(S(=O)(=O)N2CCOCC2)cc1C(=O)NCCc1ccccc1	·	0.72	-1	99*	99*	-3	-1	-2
CCCC(=O)NC(c1ccccc1OC)c1ccc2cccnc2c1O (centres undefined)	·	0.57	-6	31*	34*	30*	26*	24
Cc1nn(-c2ccccc2)c(C)c1C=NO	·	0.75	·	·	·	·	·	·
Nc1ncnc2c1ncn2C1CCCO1 (centres undefined)	3	0.68	-1	0	0	·	·	·
CCCCCCCCn1c2c(c(=N)c3ccccc31)CCC2	8	0.59	-1	·	·	·	·	·
CCOc1ccc(S(=O)(=O)n2cc(F)c(=O)[nH]c2=O)cc1[N+](=O)[O-]	10	0.73	-1	17*	24*	11	2	7
COc1ccc(C(=O)NN=Cc2ccc(N(C)c3ccccc3)cc2)cc1	·	0.66	·	·	·	·	·	·
COc1ccccc1C(=O)N/C(=C\c1ccccc1)C(=O)NC(C)C(=O)O (centres undefined)	1	·	-1	72*	97*	1	-1	-4
O=C(NCc1nc2ccccc2[nH]1)c1ccc(Cl)c(S(=O)(=O)N2CCCC2)c1	10	0.65	-3	5	16*	6	4.0*	3
Cc1ccc(OCC(=O)Nc2cc(C)on2)c([N+](=O)[O-])n1	6	0.69	1	15*	19*	42*	6.7*	26*
CCCCOC(=O)C(C)Oc1ccc(=O)n(-c2ccccc2)n1 (centres undefined)	2	0.77	-3	5	21*	4	1	-3
CCCn1c(NC(=O)c2ccc([N+](=O)[O-])o2)nc2ccccc21	11	0.63	-5	8	15*	58*	4.7*	15
CCOC1OC(C(=O)Nc2ccccc2)=CC(c2csc3ccccc23)C1CCCO (centres undefined)	·	0.73	·	·	·	·	·	·
COC(=O)[C@]1(CC(C)C)NC(c2ccc(-c3ccc(F)cc3)cc2)C2C(=O)N(C)C(=O)C21 (some centres undefined)	·	0.63	·	·	·	·	·	·

Compound activity: PubChem, several laboratories
